Fold change data for 116 compounds are collected here from PubChem BioAssay AID1259312 (Keith Lab, Institute of Cancer Science, University of …, 2017).

Among all 4,500 compounds or so, about 200 (4.4%) were called active. The list comes from a sample in which actives are over-represented; it also holds similar structures and randomly drawn compounds. Unmarked numbers belong to inactive results.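 How the source made its calls: active means cell survival measured by absorbance rises more than 2.5-fold over infected cells without compound; inactive means the rest.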

The assay can be described thus: survival after telomere uncapping, modulators, primary screen, cell-based (AID 1259312).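 Further: virus expresses mutant telomerase RNA that uncaps telomeres and kills cells; compound added 2 days after infection so exposure lasts 3 days.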 The settings on record: HCT116 + Ad-hTR-mut, MTT, 5 d; at 10 µM, hits give high values.
As for `c1ccc(CCn2c(-c3ccccc3)csc2=Nc2ccccc2)cc1`, the fold change was -2.95.

As to `N#CC1=C(N)C(C#N)=c2s/c(=C/c3ccc(F)cc3)c(=O)n2C1c1ccc(F)cc1` (stereo unspecified), the fold change is 2.25.

In the case of `O=[N+]([O-])c1ccc(Cl)cc1NCCO`, the fold change was 2.39.

Consider `O=C(CN1CCOCC1)Nc1nccs1`, for which the fold change was 3.2 (active).

As to `CS(=O)(=O)Nc1ccc(F)cc1F`, the fold change was -1.21.

As to `S=C(c1ccc(-c2ccc(Br)cc2)o1)N1CCOCC1`, the fold change is 1.09.

Turning to `Nc1cc2[nH]c(=O)[nH]c2cc1N`, the fold change was -1.33.

As for `CSc1nnnn1-c1ccccc1`, the fold change is -1.25.

As to `CCCCCCCNC(=O)c1ccco1`, the fold change is 1.1.

Regarding `O=[N+]([O-])c1ccc(N=Cc2cc(Br)cc([N+](=O)[O-])c2O)cc1`, the fold change entry was “inactive”.

Consider `O=S(=O)(Nc1ccc(S(=O)(=O)Nc2ccc(F)cc2)cc1)c1ccccc1`, for which the fold change is -1.01.

Regarding `ClCCOc1nc(OCCCl)nc(OCCCl)n1`, the fold change was 2.12.

For `Nc1ccc(N2CCOCC2)c(Br)c1`, the fold change is -1.07.

On to `C=CCn1c(COc2ccccc2)n[nH]c1=S`, for which the fold change is 1.52.

For the compound `NC(=O)NC(CCCN=C(N)N)C(=O)O` (stereo unspecified), the fold change was -1.65.

`Brc1ccc(-c2csc(N3CCOCC3)n2)cc1`: the fold change was 1.56.

With `O=C(NC1(C(=O)O)CCc2ccccc2C1)OCC1c2ccccc2-c2ccccc21` (stereo unspecified), the fold change was -1.79.

In the case of `CNS(=O)(=O)c1ccc(N)cc1`, the fold change was 1.14.

On to `N=C(N)SCc1ccc(Cl)cc1Cl`, for which the fold change was -1.36.

For the compound `CCOC(=O)/C(=C\C1=CC=C([N+](=O)[O-])C1)NC(=O)c1cccc(C)c1`, the fold change was 2.

On to `c1ccc(OCC2CCNCC2)nc1`, for which the fold change was 2.98 (active).

For the compound `CCOC(=O)c1c(NC(=O)c2cccs2)sc2c1CCCCC2`, the fold change is 1.37.

Regarding `O=[N+]([O-])c1ccc(C=NC2CCCc3c2[nH]c2ccc(Br)cc32)cc1` (stereo unspecified), the fold change was 1.22.

With `COc1ccc(CC2=CN(C)CC3=C2OC(N)=C(C#N)C3c2ccc(OC)c(OC)c2)cc1OC` (stereo unspecified), the fold change was -1.28.

As to `Cc1ccc(N=Nc2ccccc2)c(N)n1`, the fold change is 3.19 (active).

As for `O=C1CCCN1c1ccc(S(=O)(=O)Nc2ccc3oc4c(c3c2)CCCC4)cc1`, the fold change was 1.03.

`O=[N+]([O-])c1ccc(S(=O)(=O)Nc2nc3ccccc3s2)cc1`: the fold change was 1.84.

On to `COc1ccc(NS(=O)(=O)c2ccc(N=Cc3cc(Br)cc(Br)c3O)cc2)nn1`, for which the fold change entry was “inactive”.

As for `O=C1c2cccc(Cl)c2C(=O)c2cccc(Cl)c21`, the fold change was -1.08.

Consider `O=C1CSc2ccc(NC(=O)C3CCCC3)cc2N1`, for which the fold change is 1.29.

As for `Nc1nnc(SCC(=O)N2CCCC2)s1`, the fold change is 1.32.

As for `CC[C@H](/C=C/[C@@H](C)[C@H]1CC[C@H]2[C@@H]3CC=C4C[C@@H](O)CC[C@]4(C)[C@H]3CC[C@]12C)C(C)C`, the fold change was -1.34.

Regarding `CC(C)N1C=C(Cc2ccc(F)cc2)C2=C(C1)C(c1ccc(F)cc1)C(C#N)=C(N)O2` (stereo unspecified), the fold change was 1.45.

On to `N#Cc1c(N)nc2c(c1-c1cccc(Br)c1)CCCCCC2`, for which the fold change was -1.03.

As for `O=C1CN(C(=O)CSC2CCS(=O)(=O)C2)c2ccccc2N1` (stereo unspecified), the fold change was -1.24.

Turning to `CN1C(=O)/C(=C2\SC(=S)N(CCS(=O)(=O)O)C2=O)c2ccccc21`, the fold change is 4.3 (active).

With `N#CC1=C(N)Oc2ccc(N)cc2C1c1cccnc1` (stereo unspecified), the fold change was 2.15.

Turning to `O=C(NC1CCCC1)c1ccc(COc2cc(Cl)ccc2Cl)o1`, the fold change is -1.53.

`O=C(Cc1cccs1)NCCN1CCOCC1`: the fold change was -1.05.

`O=C1CCCN1c1ccc(NS(=O)(=O)N2CCCCC2)cc1`: the fold change is -1.3.

Take `Oc1ccc2ccccc2c1/C=N/c1nccs1`: the fold change entry was “active”.

Consider `Cc1ccc(C2C(C#N)=C(N)OC3=C2C(=O)CCC3)o1` (stereo unspecified), for which the fold change was -2.21.

In the case of `CS(=O)(=O)N1CCc2ccccc21`, the fold change is 1.49.

For `Cc1ccc(-c2n[nH]c(=S)n2C)cc1Cl`, the fold change is -1.92.

Consider `CN1C2CC(OC(=O)C(CO)c3ccccc3)CC1C1OC12` (stereo unspecified), for which the fold change is 2.65 (active).

With `Cc1ccc(-c2nc(Cn3c(-c4cscn4)nc4ccccc43)cs2)cc1`, the fold change is -1.62.

With `N#CC1=C(N)OC2=C(C(=O)CCC2)C12C(=O)Nc1cc(Br)ccc12` (stereo unspecified), the fold change is 1.66.

As to `O=S(=O)(NCC1CCCO1)c1ccccc1` (stereo unspecified), the fold change was -1.72.

Turning to `CC(C)(C)Sc1c(Br)cccc1Br`, the fold change is -2.29.

Turning to `COc1ccc(-c2coc3ccc(OC4OC(COC(C)=O)C(OC(C)=O)C(OC(C)=O)C4OC(C)=O)c(OC(C)=O)c3c2=O)cc1` (stereo unspecified), the fold change is -1.42.

In the case of `CC1CCCN(S(=O)(=O)c2cc(Cl)ccc2Cl)C1` (stereo unspecified), the fold change is 3.18 (active).

In the case of `CN=C1S/C(=C/c2ccc(C)o2)C(=O)N1C`, the fold change is -1.34.

With `O=[N+]([O-])c1cc(Cl)ccc1NC1CCCCC1`, the fold change was 4.77 (active).

Turning to `CN1CCN(S(=O)(=O)c2ccc(Br)cc2)CC1`, the fold change was 3.8 (active).

For `CCS(=O)(=O)c1ccsc1S(=O)(=O)CC`, the fold change is -1.28.

`O=C(Nc1ccc(I)cc1)C1CCCN1C(=O)c1cccs1` (stereo unspecified): the fold change is 1.51.

`O=C(c1n[nH]c(=O)c2ccccc12)N1CCN(c2ccccn2)CC1`: the fold change is -1.05.

For `Cc1cc2ccc(=O)oc2cc1OC[C@@H](O)C(C)(C)O`, the fold change was -1.35.

As to `C=CCNC(=O)c1nn(C)c(=O)c2ccccc12`, the fold change is -1.08.

Regarding `CCOC(=O)/C(C#N)=C(\C#N)C(=O)OCC`, the fold change is 1.04.

On to `NNC(=O)c1ccc(COc2ccc3c(c2)CCC3)o1`, for which the fold change is -1.37.

For the compound `COc1ccc(S(=O)(=O)N2CCN(C)CC2)cc1`, the fold change is -1.28.

With `Cn1c(Cc2ccccc2)n[nH]c1=S`, the fold change is -1.19.

`Cn1cccc1/C=C(/C#N)C(N)=O`: the fold change was 1.32.

On to `CN(C)c1ccc(NC(=O)c2sc(=S)[nH]c2N)cc1`, for which the fold change was -1.46.

In the case of `N#CC1=C(N)Oc2[nH]c(=O)[nH]c(=O)c2C1c1cccnc1` (stereo unspecified), the fold change was 1.23.

In the case of `COc1ccc(S(=O)(=O)N2CC(C)CC(C)C2)cc1` (stereo unspecified), the fold change is 3.34 (active).

In the case of `O=[N+]([O-])c1ccc2c(c1)Cc1cc([N+](=O)[O-])ccc1-2`, the fold change is -1.19.

For `CC(C)(C)NC(=O)Nc1cccnc1Cl`, the fold change is -1.98.

As to `O=C(O)/C=C/C(=O)NC1CCCCC1`, the fold change is 3.98 (active).

Consider `C=CCn1c(-c2ccc(Cl)cc2Cl)n[nH]c1=S`, for which the fold change is 1.34.

Take `COc1ccc(-c2nc3sc(-c4ccc(OC)c(OC)c4)nc3s2)cc1OC`: the fold change was -4.78.

With `Cc1ccc(C2C3=C(CC(C)(C)CC3=O)OC3=C2C(=O)CC(C)(C)C3)s1`, the fold change is -5.64.

With `CC(Nc1cc(Cl)ccc1[N+](=O)[O-])C12CC3CC(CC(C3)C1)C2` (stereo unspecified), the fold change was -1.01.

On to `CC1CCCN(c2nc3ccccn3c(=O)c2C=O)C1` (stereo unspecified), for which the fold change was -1.15.

On to `CC(=O)Nc1sc2c(c1C(=O)O)CCCC2`, for which the fold change was 2.88 (active).

As for `O=[N+]([O-])c1ccc(N2CCOCC2)c(S(=O)(=O)N2CCOCC2)c1`, the fold change was -1.09.

Consider `Cn1cc(/C=C2\C(=O)NC(=S)N(c3ccc(Br)cc3)C2=O)c2ccccc21`, for which the fold change was -1.42.

Consider `O=C(COc1cccc2ccccc12)N1CCc2ccccc21`, for which the fold change is -1.51.

For `COc1ccc2[nH]c(=O)c(=O)[nH]c2c1`, the fold change is 1.16.

With `CN1CCC2(CC1)C(C#N)=C(N)Oc1n[nH]c(-c3ccccc3)c12`, the fold change is 3.65 (active).

For `NC1CCCc2c1[nH]c1ccc(Br)cc21` (stereo unspecified), the fold change is -11.

On to `Cc1cc(C)nc(Nc2ccc(N3CCOCC3)cc2)n1`, for which the fold change is -1.54.

For `Clc1ccc(N=Cc2ccccc2Cl)nc1`, the fold change was 1.71.

On to `N#CC1=C(N)C(C#N)=c2s/c(=C/c3c(F)cccc3Cl)c(=O)n2C1c1c(F)cccc1Cl` (stereo unspecified), for which the fold change is 2.98 (active).

Consider `Oc1c(Br)cc(Br)cc1C=Nc1ccc(Cl)c(Cl)c1`, for which the fold change result was “inactive”.

`S=c1[nH]nc(Cc2n[nH]c(=S)n2Cc2ccccc2)n1Cc1ccccc1`: the fold change was 4.65 (active).

Regarding `Cc1cc(C)c2oc(-c3cc(N)ccc3Cl)nc2c1`, the fold change was 1.24.

Turning to `O=[N+]([O-])c1ccc2nc(CSc3nc4ccc(Br)cc4[nH]3)[nH]c2c1`, the fold change was 3.33 (active).

On to `COc1cc2c(cc1N)OCO2`, for which the fold change is -1.08.

As to `C/C(Cn1nnc2ccccc21)=N\NC(=O)c1c[nH]c2ccccc12`, the fold change is -2.58.

Take `CCOC(=O)c1c(NC(=O)CCl)sc2c1CCN(C(=O)OCC)C2`: the fold change is -1.2.

On to `S=C(Nc1ccccc1)N1CCCCC1`, for which the fold change was -1.66.

On to `Nc1n[nH]c(-c2cccnc2)n1`, for which the fold change is 2.61 (active).

As for `Cc1ccc(-c2nnnn2C(C#N)=P(c2ccccc2)(c2ccccc2)c2ccccc2)cc1`, the fold change is 2.78 (active).

As for `CCN(C(=O)Cc1cccs1)C1CCCCC1`, the fold change was -1.09.

Consider `N#CC1(C#N)C(c2c(F)cccc2Cl)[C@@H](C(=O)c2ccc(F)cc2)N2c3ccccc3C=C[C@@H]21` (stereo partly specified), for which the fold change is 3.43 (active).

Take `Clc1ccc(CSc2nnc(-c3cccc(Br)c3)o2)c(Cl)c1`: the fold change is 2.77 (active).

Consider `CN(C)S(=O)(=O)Nc1cccc([N+](=O)[O-])c1`, for which the fold change was 1.12.

With `O=C(NCCC1=CCCCC1)C(=O)NCc1ccco1`, the fold change was -1.07.

For the compound `c1ccc2cc(NCSCc3nc4ccccc4c4ccccc34)ccc2c1`, the fold change was -1.54.

Take `NCCCCn1ccnc1`: the fold change is 2.97 (active).

For `COc1ccc2c(c1)-c1c(ssc1=S)C(C)(C)N2C(=O)CSc1ncn[nH]1`, the fold change was -3.53.

In the case of `NCc1cc(C(F)(F)F)cc(C(F)(F)F)c1`, the fold change is -1.11.

On to `CC(=O)Nc1sc2c(c1C(N)=O)CCCCC2`, for which the fold change was 1.05.

In the case of `CS(=O)(=O)Nc1ccc(Cl)cc1Cl`, the fold change is -1.31.

Turning to `O=S(=O)(c1cc(Cl)ccc1Cl)N1CCc2ccccc2C1`, the fold change is 1.42.

Regarding `Nc1nc(=S)n(-c2ccccc2)[nH]1`, the fold change was -2.51.

With `O=C(CC(c1ccc(Cl)c(Cl)c1)C1CCCCCC1=O)c1ccc(Cl)cc1` (stereo unspecified), the fold change is -1.72.

As to `O=C(O)Cn1c(O)c(/C=C2/C=c3ccccc3=NC2=O)sc1=S`, the fold change result was “inactive”.

As to `N#CC1=C(N)N(Cc2ccccc2)C2=C(COC/C2=C/c2cccnc2)C1c1cccnc1` (stereo unspecified), the fold change was 2.64 (active).

Turning to `CN(Cc1cccs1)C(=S)SCCO`, the fold change was 1.27.

With `Nc1nnc(SCc2ccc(Cl)cc2Cl)s1`, the fold change was 1.92.

With `O=c1[nH]c2ccc(N=Cc3ccc4c(c3)OCO4)cc2[nH]1`, the fold change was 2.71 (active).

With `CN(C)c1ccc(/C=N/c2nccs2)cc1`, the fold change was -1.55.

Consider `O=C(CCCOc1ccc(Cl)cc1Cl)Nn1cnnc1`, for which the fold change was 2.83 (active).
